± gives the standard deviation of the averaged measurements. The full ranking holds about 33,000 sequences; the median of “E-score (dimensionless, -0.5 to 0.5)” is about -0.049, and the highest 2% start at about 0.37. The list comes from a sample in which the highest values are over-represented; it also holds similar and randomly drawn sequences.
System: T1, PmTbr T-box DNA-binding domain (GST fusion)
T1 sequence: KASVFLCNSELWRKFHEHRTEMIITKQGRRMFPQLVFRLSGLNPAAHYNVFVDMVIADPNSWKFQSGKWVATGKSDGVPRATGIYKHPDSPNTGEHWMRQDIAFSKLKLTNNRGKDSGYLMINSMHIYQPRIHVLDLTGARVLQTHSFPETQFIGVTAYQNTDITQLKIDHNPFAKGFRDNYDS
Assay: PBM E-score of 8-mer (E-score (dimensionless, -0.5 to 0.5)); Tbr is Tbrain of the sea star Patiria miniata (Pm) or the sea urchin Strongylocentrotus purpuratus (Sp); higher = stronger binding preference
Conditions: the construct has about 5 more residues each side
Procedure: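 Universal protein-binding microarray (Agilent AMADID 016060, 60-bp probes with a 35-bp variable region) incubated with 200 nM GST-fused Patiria miniata Tbr T-box DNA-binding domain (residues 272-466) in PBS pH 7.5. Scored for every ungapped 8-mer (given with its reverse complement) by the Universal PBM Analysis Suite as E-score (modified Wilcoxon-Mann-Whitney enrichment, range -0.5 to 0.5; >0.45 counts as bound) and Z-score of median probe intensity. Two replicate arrays (datasets 1 and 2).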

Sequence	PBM E-score of 8-mer
ACAACACC	0.435 ± 0.023
ATAGGTGA	0.345 ± 0.028
CCGATCCG	-0.094 ± 0.017
ACAGTTAG	0.0702 ± 0.027
CTTCACAA	0.225 ± 0.058
AGGTGCCG	0.439 ± 0.0092
CTGTCATA	0.151 ± 0.011
GGTAACAC	0.43 ± 0.0044
GTCCCCTA	-0.175 ± 0.076
GTACCTAC	-0.272 ± 0.061
ACACTTGA	0.369 ± 0.029
CTAGGTCC	-0.13 ± 0.071
CACACCTG	0.478 ± 0.0049
ACGTGTGG	0.362 ± 0.017
GCGCTAAC	0.4144 ± 0.0034
GACACACC	0.287 ± 0.073
ACTGCGAA	0.315 ± 0.012
ACCACCCC	0.191 ± 0.072
GCAGGTCA	0.103 ± 0.027
CGAACAGC	0.0465 ± 0.011
GGGCGTGA	0.429 ± 0.0092
GCTGTTCA	0.0254 ± 0.024
CGCACCAA	0.251 ± 0.04
CTTAGCAA	0.0581 ± 0.031
AACACCTT	0.4857 ± 0.0013

Sequence	PBM E-score of 8-mer
ACCAGCCT	-0.14 ± 0.082
AAGTGTTA	0.467 ± 0.0064
ACACCAAG	0.35 ± 0.005
CGGCGTCA	0.219 ± 0.03
GGGCGTAA	0.118 ± 0.012
AACCTAAG	-0.12 ± 0.084
ACTTGGAA	-0.1519 ± 0.00037
AGAGTTGC	0.0099 ± 0.0045
CGTATTCA	0.165 ± 0.051
GGGCGCTA	0.346 ± 0.018
ACGCAATC	-0.12 ± 0.013
ACGAGGTG	0.4446 ± 0.0042
ACCGACAC	0.391 ± 0.02
CAGGTGAC	0.4485 ± 0.0027
TATTCGGA	-0.32 ± 0.033
AAAATCGT	0.158 ± 0.078
TATGATAA	-0.0124 ± 0.036
TTAAGAAA	-0.165 ± 0.066
CTTGCACA	0.148 ± 0.026
AAAGCGTG	0.2812 ± 0.0023
AGTCGCAA	0.147 ± 0.026
ACCTCACG	0.269 ± 0.038
GACCTCAC	0.0743 ± 0.032
GCGCAGAA	-0.0316 ± 0.067
ACGACACG	0.225 ± 0.062

Sequence	PBM E-score of 8-mer
ACGAGAGG	0.0873 ± 0.05
AGAGGTGG	0.316 ± 0.0057
GGCAACAA	0.05 ± 0.0035
GTACAGTA	0.0854 ± 0.013
GGTGTTAA	0.479 ± 0.0049
TATCTACA	-0.0338 ± 0.029
CCCGATTA	0.0524 ± 0.024
CCGCCCAA	-0.101 ± 0.091
GATGACAA	0.202 ± 0.017
CCATAGGA	-0.0411 ± 0.059
AACCTGTC	0.30927 ± 0.00016
GAACTGGA	-0.175 ± 0.037
CGTGACAC	0.398 ± 0.02
ACTGTTAC	0.118 ± 0.043
ATGTCGGA	-0.0551 ± 0.054
CAGCCCTG	-0.294 ± 0.015
CTGTCGCA	0.224 ± 0.064
GTCAGTGA	0.122 ± 0.036
ACAGGTGG	0.331 ± 0.022
AGTTGACA	0.407 ± 0.008
AGACGTAA	-0.2 ± 0.092
GGCGAGCA	-0.102 ± 0.048
CTGGCGAC	0.124 ± 0.059
ACACTTAT	0.387 ± 0.0076
ATGCCCAC	-0.186 ± 0.051

Sequence	PBM E-score of 8-mer
CTACAGAG	-0.187 ± 0.022
GACCTTGC	-0.145 ± 0.021
ATCTCAAC	0.0437 ± 0.036
AACACTCC	0.288 ± 0.029
ATCGCACC	0.4642 ± 0.0032
CGGTGTAG	0.134 ± 0.1
AGTGACTA	0.115 ± 0.011
CGCGCGAA	0.3963 ± 0.00041
ATCCTTCA	-0.143 ± 0.044
AATTAAGG	-0.152 ± 0.064
ACAGGTCC	0.0798 ± 0.068
CCGAGGGA	-0.236 ± 0.0027
CGGCAGAG	0.00638 ± 0.076
ATCACACG	0.39 ± 0.0083
GGCGTGCA	-0.00275 ± 0.035
AAGTGACT	0.092 ± 0.006
GTGTCACA	0.445 ± 0.0066
CCCGACAA	0.208 ± 0.044
GATGACAC	0.36 ± 0.02
CACCTCCG	0.447 ± 0.0095
CAGCTTGG	0.0903 ± 0.044
TCTTCCCA	0.114 ± 0.031
GTCACCCA	0.259 ± 0.056
GAGGTGCA	0.367 ± 0.0099
CAGCGATA	0.0152 ± 0.0054

Sequence	PBM E-score of 8-mer
ACCCCCTC	-0.00817 ± 0.062
AACCTCCC	-0.0756 ± 0.12
CCGACGCA	-0.0454 ± 0.012
GGTTCGCA	0.334 ± 0.02
ATGTGTCA	0.4653 ± 0.0037
AATCGCAG	0.0445 ± 0.062
CGTGAACA	0.321 ± 0.021
AGGCTCTG	-0.0891 ± 0.012
AGTGAGAG	0.312 ± 0.022
AATGTCAG	0.0135 ± 0.012
CCTCACCA	0.141 ± 0.045
AAGGAGGC	-0.181 ± 0.009
ATGTTAAC	0.161 ± 0.015
AGCGAACA	0.0494 ± 0.02
AGAGGGTC	-0.202 ± 0.011
ATGGACTG	-0.165 ± 0.016
ATGACAAA	-0.0227 ± 0.073
TCGCTAAA	0.163 ± 0.043
AAAATTCT	-0.1 ± 0.051
AGGTGACC	0.172 ± 0.052
CACACACC	0.428 ± 0.021
GGTGCTCA	-0.112 ± 0.025
GACCTACA	-0.125 ± 0.019
CGGTATAC	-0.0592 ± 0.023
CGTATTCC	-0.23 ± 0.036

Sequence	PBM E-score of 8-mer
AAAGTGGT	0.106 ± 0.042
GGTGATAC	0.364 ± 0.025
CTCCTCAA	-0.204 ± 0.024
AGCACCGG	0.0404 ± 0.045
GTTAGGCA	-0.0852 ± 0.013
CCATATAC	-0.00383 ± 0.065
AACCTCGC	0.196 ± 0.035
TGTGATAA	0.406 ± 0.046
GTTGACAA	0.3821 ± 0.0035
CCCTTGGA	-0.13 ± 0.033
ATTCACGA	0.29 ± 0.0094
CCGTGCTA	0.263 ± 0.0013
CTGTTACA	0.197 ± 0.0076
ATCACCTA	0.392 ± 0.022
ATCACACC	0.4877 ± 0.0026
CTCTGTGC	-0.0888 ± 0.082
GAAGTGTA	0.293 ± 0.028
ATTGACAG	0.15 ± 0.052
GAGACAGC	0.0107 ± 0.051
CTAGGCCC	-0.274 ± 0.082
AAACCTGA	0.0859 ± 0.12
ATTCACAC	0.4763 ± 0.0034
CAAGGTGC	0.4331 ± 0.00078
AGTGTGCC	0.125 ± 0.0018
ACAGGTTA	0.252 ± 0.022

Sequence	PBM E-score of 8-mer
ATCTCACG	0.294 ± 0.016
CGGTGTGA	0.451 ± 0.0064
CCCACACG	0.0862 ± 0.0074
AATTGGGA	-0.0137 ± 0.033
CACTATAC	0.132 ± 0.073
CCGCTATC	0.177 ± 0.0022
CGCGCGAC	0.291 ± 0.025
GAGTGCAA	0.0826 ± 0.02
GGTGTGGA	0.432 ± 0.015
ACACTGAC	0.209 ± 0.018
AAGGGGGG	-0.444 ± 0.023
AACAACAC	0.363 ± 0.01
ACACTTAA	0.362 ± 0.031
GCGCTAAA	0.394 ± 0.012
AGTGGAAT	-0.0212 ± 0.05
ACCTATTG	0.129 ± 0.034
GTCTTCAA	-0.0747 ± 0.03
CCTCGCGA	0.281 ± 0.00058
CACAACAA	0.278 ± 0.0061
GCATATAC	-0.081 ± 0.0014
CTGCGAGA	0.212 ± 0.035
AAGTGCTG	0.283 ± 0.0071
AAACTCTC	-0.00208 ± 0.031
CTCACACA	0.41 ± 0.0079

Reference: the supplement of paper PMC4166925
